Screening data: PubChem BioAssay, Broad Institute
esBAF inh: SWI/SNF esBAF complex inhibition | mouse ES cells, Bmi1-luciferase knock-in reporter, 24 h; 100% = twice the neutral-well signal | 2% of 350,000 active | reporter increase, % at 12.5 µM; in the data active means activation above about 40%;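 further: a rise in the Bmi1 reporter signal indicates esBAF inhibition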
MITF act: MITF TRPM1 promoter activation in melanoma cells; SK-MEL-5 TRPM1-promoter luciferase, 24 h; % of positive control, neutral wells = 0; activation, % at 12.5 µM; 0.75% of 300,000 active; AID 588334;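 active means mean activation of at least 80% with every replicate also reaching 80%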
MITF TRPM1 inh: inhibitors of MITF-driven TRPM1 promoter in melanoma cells | 0.83% of 330,000 active | SK-MEL-5 TRPM1 promoter luciferase, 24 h | inhibition, % at 12.5 µM | AID 488899;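 active means mean inhibition across replicates of 60% or more, whatever share of single replicates reaches that level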
EWS-Fli block: inhibitors of EWS/Fli oncoprotein transcriptional activity | A673 NR0B1-luciferase reporter, viability-normalised | inhibition, % at 12.6 µM | 0.67% of 350,000 active | AID 651661;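 active means mean inhibition of at least 50% after viability correction, with every replicate also passing that limit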;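 further: firefly luciferase signal divided by Alamar Blue viability fluorescence both relative to DMSO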
Wnt bcat act: activators of Wnt/beta-catenin signaling; AID 743398; Wnt/beta-catenin reporter cell assay, activator, plate reader; activation, % at 9.35 µM; 1.2% of 300,000 active; in the data active means activation above about 30%, passing the limit was not always enough
PAX8 inh HTS: lowers PAX8-driven luciferase in RMG-I cells; RMG-I TPO-luciferase reporter, SteadyGlo, 24 h; 1.2% of 360,000 active; inhibition, % at 12.6 µM;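 active means mean replicate inhibition at least 60% with every replicate also reaching 60%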;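 further: luciferase light reporting Pax8 driven TPO promoter activity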
A number is an active result; i = inactive; ? = inconclusive; nt = no result shown. A selection: hits, their analogues and other compounds. The true share with any hit is near 4%.

SMILES	esBAF inh	MITF act	MITF TRPM1 inh	EWS-Fli block	Wnt bcat act	PAX8 inh HTS
O=C(c1cc(-c2ccco2)on1)N1CCN(C(c2ccccc2)c2ccccc2)CC1	i	i	75	nt	i	nt
Cc1noc(C)c1S(=O)(=O)Nc1ccc2c(c1)C(=O)N([C@@H](C)CO)C[C@@H](C)[C@@H](CN(C)C(=O)Nc1ccc(C(F)(F)F)cc1)OCCCC[C@@H](C)O2	i	nt	nt	i	nt	i
Cc1ccc2c(c1)/C(=C/c1ccccc1)C(=O)N2	i	i	i	i	i	i
Cc1ccc(/C=C2\SC(=S)N(CCCC(=O)NC3CCCC3)C2=O)cc1	i	i	75.7	nt	i	i
CC(=O)c1ccc(OCc2cc(C(=O)N(C)C(C)c3nccs3)no2)cc1 (stereo not drawn)	54	i	i	nt	i	i
O=C(CCl)N=c1sccn1Cc1ccccc1Cl	nt	i	i	63	i	100
O=C1/C(=C/c2ccc(N3CCCC3)cc2)NC(=S)N1C1CC1	48	i	i	nt	nt	nt
CCc1sc(C(=O)Nc2ncccc2C)cc1C	54	i	i	nt	i	i
COC(=O)C(Cc1ccc(O)cc1)N1Cc2ccccc2C1=O (stereo not drawn)	?	91.4	i	i	i	i
C[C@@H](O)C#Cc1ccc([C@@H]2[C@H](CO)N3CCCCN(C(=O)c4ccc(F)cc4)C[C@@H]23)cc1	nt	nt	nt	i	nt	i
OCC1COC(c2ccccc2)=N1 (stereo not drawn)	nt	nt	nt	i	i	i
COc1cc2cc(-c3ccc(OC)c(OC)c3C)nc(N)c2cc1OC	nt	nt	nt	51.8	i	71.0
COc1ccc(/C=C/c2nc3ccccc3c(=O)o2)cc1	i	i	i	71.0	i	84.2
COc1cc(OC)cc(-c2noc(-c3csc([C@@H]4O[C@H](CO)[C@H](O)[C@H](O)[C@H]4O)n3)n2)c1	i	nt	nt	i	i	i
C[C@@H]1CCCCO[C@H](CN(C)Cc2ccc(C(F)(F)F)cc2)[C@H](C)CN([C@H](C)CO)C(=O)c2cc(NC(=O)Nc3ccccc3)ccc2O1	i	nt	nt	i	nt	64.3
CC(C)CC#Cc1ccc([C@@H]2[C@@H](CO)N3C(=O)CN(C(=O)Nc4ccc(F)cc4)C[C@@H]23)cc1	nt	nt	nt	i	nt	nt
C=CCn1cccc(C(=O)Nc2ccc(F)cc2)c1=O	67	i	i	i	i	i
CN1CCN(Cn2cc(/C=C/C(=O)c3ccccc3)c3ccccc32)CC1	62.0	?	i	nt	nt	nt
Cc1ccc(NC(=O)C2COc3ccccc3O2)c(C)c1 (stereo not drawn)	45.0	i	i	i	i	i
O=C1C=C(Nc2cccnc2)c2ccccc2C1=O	nt	i	100.6	i	i	i
Cc1ccccc1S(=O)(=O)N1C[C@@H](O)COC[C@H]2O[C@@H](CC(=O)NCc3ccccc3Cl)CC[C@@H]21	i	nt	nt	i	nt	i
NC(=O)C1CC(=O)N(c2ccc(OCc3ccc(Cl)cc3Cl)cc2)C1 (stereo not drawn)	i	i	i	i	i	i
COc1ccc2c3c(n(C)c2c1)[C@@H](CO)N(CC1CCOCC1)CC31CCN(C(=O)Nc2ccccc2)CC1	nt	nt	nt	i	nt	nt
Cc1cc(C(=O)OCC(=O)NC2CC2)ccc1[N+](=O)[O-]	i	i	i	i	i	i
Cc1cc(NC(=O)COc2ccccc2C)no1	nt	95	i	i	i	i
SMILES	esBAF inh	MITF act	MITF TRPM1 inh	EWS-Fli block	Wnt bcat act	PAX8 inh HTS
CC(=O)Nc1ccc(N=C(C2=C(O)c3ccccc3C2=O)c2ccccc2)cc1	nt	i	i	i	i	i
CCC(C)N=C1Sc2nc3ccc(C)cc3cc2CN1CCOC (stereo not drawn)	i	i	i	i	i	i
CCCn1c(=O)c(C(=O)Nc2ccccc2C)c(O)c2ccccc21	i	i	i	i	i	i
O=C(CSCc1ccccc1)Nc1ccc2c(c1)OCO2	i	i	i	nt	nt	nt
O=C(CCCN1C(=O)/C(=C\c2ccccc2)SC1=S)Nc1ccc(O)cc1	nt	i	i	i	i	76.7
CSc1ccccc1OCc1cc(C(=O)N(C)Cc2ccncn2)no1	nt	117	i	i	i	nt
Cc1sc2cc3c(c(C(=O)c4ccccc4)[n+]2c1C)-c1cccc2cccc-3c12	nt	nt	nt	i	i	86
Cc1noc(C)c1NC(=O)Nc1cccc2c1O[C@@H](CN(C)Cc1ccccc1)[C@@H](C)CN([C@H](C)CO)C2=O	i	nt	nt	i	nt	i
COc1cccc(OCCSc2nnc3sc4ccccc4n23)c1	i	i	i	nt	nt	nt
